Several values for one entry are separate records, joined by “and”; a condition that tells them apart may be missing. Identical values can stand only once. Compounds without any hit were thinned out: in the full panel of roughly 83,000, 20% have a hit.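 The endpoint reported here, percent growth, reads 100 for growth as untreated, 0 for no net growth and -100 for all cells dead.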 Activity calls are given as the source filed them. Rule for the calls: active = growth percent below 10; inactive = the rest.

This assay deals with HL-60(TB) leukemia. Put plainly: NCI-60 one-dose screen, 48 h (100 = growth as untreated, 0 = no growth, -100 = all killed). The conditions noted are these: 10 µM unless noted.
With `CC1(C)[C@@H](OC(=O)CCC(=O)O)CC[C@]2(C)[C@H]3C(=O)C=C4[C@@H]5C[C@@](C)(C(=O)O)CC[C@]5(C)CC[C@@]4(C)[C@]3(C)CC[C@@H]12`, the growth was 84.9% (inactive) and -56.3% (active). Regarding `COC(=O)[C@]12CC[C@@H](C)[C@H](C)[C@@H]1C1=CC[C@@H]3[C@@]4(C)CC(=O)[C@H](O)[C@@](C)(CO)[C@@H]4C(=O)C[C@@]3(C)[C@]1(C)CC2`, the growth is -33.3% (active). As for `COc1cc(-c2c3c(nc4c2c(C)nn4-c2ccccc2)-c2ccccc2C(=O)C3=O)cc(OC)c1OC`, the growth was 68.8% (inactive). For `COc1ccc(-c2cc(-c3ccc(Cl)cc3)nc(SCCCCCCC(=O)NO)n2)cc1OC` the value was 19% (inactive).

Take `CN(C)c1ccc(-c2c(C#N)c(N)nn2C(=O)c2ccc(NC(=O)c3ccccn3)cc2)cc1`: the growth was 96.5% (inactive). Then `Cc1ccccc1/C=C/C(=O)c1cccc(OCCCOc2cccc(C(=O)/C=C/c3ccccc3C)c2)c1`, with 78.2% [3 µM] (inactive); and `COC1=C(Br)C(=O)C(OC)=C(Br)C1=O`, with 8.67% (active); and `COc1ccc(/C=C(/C(=O)N2CCN(c3ccccc3)CC2)c2cc(OC)c(OC)c(OC)c2)cc1N`, with -37.5% (active). Regarding `CC1=C(CC(=O)c2cccc([N+](=O)[O-])c2)C(=O)c2ccccc2C1=O`, the growth was 1.83% (active). On to `COc1cccc(/C=C/C(=O)c2cc3c(N)c(C(=O)Nc4ccccc4)sc3nc2C)c1`, for which the growth was 16.9% (inactive). For `Cn1c2ccccc2c2nnc(NCCCCO)nc21` the value was 139% (inactive); for `COc1cc2nc(Cl)nc(NCCO)c2cc1OC`, 104% (inactive); for `C(=C\c1nc2ccccc2[nH]1)/c1nc2ccccc2[nH]1`, 93.4% (inactive).

On to `CC1CCCc2sc3nc(NNC(=O)c4cnccn4)n(-c4ccccc4)c(=O)c3c21` (stereo unspecified), for which the growth is -33.4% (active) and -12.4% (active).

`NC(=O)c1cccc(-n2ccc3cc(NC(=O)Nc4ccc(Cl)c(C(F)(F)F)c4)ccc32)n1`: the growth was 99.3% (inactive). On to `CSc1nnc(-c2cnn3c2NC(c2ccccc2)C3)n1-c1ccc(C(F)(F)F)cc1` (stereo unspecified), for which the growth is 73.6% (inactive). In the case of `O=[N+]([O-])c1ccc(Nc2nc(NCCN3CCOCC3)ncc2[N+](=O)[O-])cc1`, the growth was 102% (inactive).

On to `COc1ccc(Br)c2c1C(=O)CC2`, for which the growth is 151% (inactive). `Cc1cc(C)c2c(c1)N(C)c1ncnc(-n3cnc4cc(C)ccc43)c1CC2C` (stereo unspecified): the growth is 11.1% (inactive). For `Cc1cc(O)c2c(c1O)C(=O)C13C(=C2O)C(=O)C2C(O)C1C1C(O)C3C(=O)C3=C(O)c4c(O)cc(C)c(O)c4C(=O)C321` (stereo unspecified) the value was -19.7% (active); for `O=C1C=C(Nc2ccccc2)c2ccccc2C1=O`, 79.5% (inactive) and 101% (inactive); for `Cc1cn(-c2cc(C(=O)Nc3cccc(C#Cc4cccc5[nH]nc(N)c45)c3)cc(C(F)(F)F)c2)cn1`, 25.1% (inactive). Regarding `Cc1ccc(N(CC2=NCCN2)c2cccc(O)c2)cc1`, the growth was 105% (inactive). In the case of `COc1ccc2cc(-c3ccc(NC(C)=O)c(=O)o3)ccc2c1`, the growth is 95.1% (inactive).

Turning to `O=C(Cn1c(=O)ccn(CCCCCCCCOc2ccc(Br)cc2)c1=O)Nc1ccc(Oc2ccc(Cl)cc2)cc1`, the growth is 48.7% (inactive).

As for `COC(=O)c1nc(N)nc(C(=O)OC)c1C(=O)c1ccc(OC)cc1`, the growth was 115% (inactive) and 65.7% (inactive). Consider `CC12CCC3c4ccccc4CCC3(CO1)C2` (stereo unspecified), for which the growth is 87.7% (inactive). Then `Clc1ccc2nc(Cl)c3ccccc3c2c1`, with 92.3% (inactive); and `CCc1ccc(Nc2cc(C)nc3nc(C)nn23)cc1`, with -54.6% (active); and `NCCN1CCN(c2nccc(-c3ccc4ccccc4c3)n2)CC1`, with 34.3% (inactive).

With `CC(C)[C@@H]1CC[C@@H]2[C@@H]1[C@H](OC(=O)/C=C/c1ccccc1)[C@]1(C(C)C)C[C@@H](OC(=O)CO)[C@@]2(C)O1`, the growth is 84.6% (inactive). Turning to `O=C1C=CC(=O)N1c1ccc(N2C(=O)C=CC2=O)cc1`, the growth is -50.6% (active). Consider `CCOP(C)(=O)/C(Cc1ccc(OC)c(OC)c1)=N\O` (stereo unspecified), for which the growth was 98.1% (inactive). On to `COc1ccc(/C=C2\CCCC3=C2N=C2SC(C)=CN2C3c2ccc(OC)cc2)cc1` (stereo unspecified), for which the growth is 76.2% (inactive). With `NC1=NC(SCc2ccccc2CCl)c2ncn(Cc3ccccc3CCl)c2N1` (stereo unspecified), the growth is -25.5% (active). For the compound `Cc1ccc(N2CCN(C(=S)c3cccs3)CC2)cc1`, the growth was 93.3% (inactive).

The values above are taken from PubChem BioAssay (NCI).
